DT40 TDP1 no CPT: qHTS for Inhibitors of human tyrosyl-DNA phosphodiesterase 1 (TDP1): qHTS in cells in absence of CPT; DT40 Tdp1-/- hTDP1 cells, no CPT, ATP luminescence, 48 h; Potency, µM (series often up to 46.2 µM), without a hit: at the top dose activity change, negative = growth inhibition, most hits filed as inhibitors; actives 15% (n = 420,000); AID 686978, 2013; also: potency is read from the fitted curve at half-maximal effect; % is scaled to controls: 0 for no effect and ±100 for the full control effect; nearly all actives have a fitted effect of over 55% in size
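Camptothecin absent (DMSO only). Human TDP1-complemented DT40 knockout cells, 400 cells/well, 37 °C for minimum 48 hr; ATP measured via CellTiter-Glo, 30 min dark incubation, luminescence.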
IL1B secr inh: qHTS for Inhibitors of Inflammasome Signaling: IL-1-beta AlphaLISA Primary Screen | THP-1 LPS/ATP IL-1B secretion, AlphaLISA, 16 h; active compounds read low | activity change, % at 57.5 µM | actives 4.7% (n = 360,000) | AID 743279, 2014; in the data active = activity change below about -50%; inconclusive = mostly about -30% to -49%; also: % is scaled to controls: 0 for no effect and ±100 for the full control effect
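THP-1 cells pretreated 1 hr with compounds (up to 57.5 uM final), then stimulated with LPS (250 ng/mL final) plus ATP (1.25 mM final); secreted IL-1B measured by AlphaLISA after 16 hr, decreased signal indicating inhibition.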
DT40 TDP1 CPT: qHTS for Inhibitors of human tyrosyl-DNA phosphodiesterase 1 (TDP1): qHTS in cells in presence of CPT; chicken DT40 Tdp1-/-;hTDP1 cells + 20 nM CPT, ATP luminescence, 48 h; Potency, µM (top dose mostly 46.2 µM), for inactives: top-dose activity change, negative = growth inhibition, most hits filed as inhibitors; actives 12% (n = 420,000); also: potency is read from the fitted curve at half-maximal effect; % is scaled to controls: 0 for no effect and ±100 for the full control effect; nearly all actives have a fitted effect of over 55% in size
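Chicken DT40 Tdp1-/- cells stably complemented with human TDP1 were seeded at 400 cells/well in medium containing 20 nM camptothecin, exposed to pin-transferred compounds, and grown at 37 °C for at least 48 hr. Viability was read as ATP luminescence.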
BCR signal inh: qHTS Assay to Find Inhibitors of Chronic Active B-Cell Receptor Signaling | Potency, µM (titrated, usually from 46.1 µM), for the others: at the top dose activity change, negative = inhibition, most hits filed as inhibitors | ABC-DLBCL IkBa-CBG/CBR reporter, luminescence ratio, 4 h | actives 0.05% (n = 340,000); active = well fitted inhibition curve with a large enough effect in the signal ratio, with a control signal flat, not every such curve was filed as active; inconclusive = small, poorly fitted or top-dose-only effect, or effect the other way, or a change in a side signal; the % refers to the signal ratio;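 also: potency is read from the fitted curve at half-maximal effect; plate controls were basal doxycycline-induced cells for no effect and cells given 10 µM MG132 for full effect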
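Compounds up to 46 uM were incubated four hours with TMD8 cells whose green CBG68 luciferase is fused to IkappaBalpha; red CBR luminescence normalised the signal, and concentration-effect curves were fitted to fusion, red and ratio data.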
MCF10A rerep: A quantitative high throughput screen for small molecules that induce DNA re-replication in MCF 10a normal breast cells | Potency, µM (top dose mostly 46.1 µM), inactives show top-dose activity, positive = re-replication, most hits filed as activators | MCF 10A DNA re-replication, Hoechst nuclear intensity, 48 h | AID 624296, 2012 | actives 2.9% (n = 350,000); also: potency is read from the fitted curve at half-maximal effect; % of control where 0% means no effect; nearly all actives have a fitted effect of over 50% in size
SW480 rereplic: A quantitative high throughput screen for small molecules that induce DNA re-replication in SW480 colon adenocarcinoma cells. SW480 DNA re-replication, Hoechst DNA content imaging, 48 h. Potency, µM (titrated, usually from 46.1 µM), inactives show top-dose re-replication activation, actives largely listed as activators. actives 1.8% (n = 340,000); also: potency is read from the fitted curve at half-maximal effect; % of control where 0% means no effect; nearly all actives have a fitted effect of over 55% in size
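Per well, 250 cells were exposed to pinned compound for 48 hr. Nuclear DNA was visualised with Hoechst (40 min, 37 C) and total object intensity recorded by fluorescence scanning.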
Starred values were filed as active, the others as inactive; ? = inconclusive; nt = no result given; [ ] = remark or other dose. Only some compounds are listed: those with a hit (about 19% of all), similar ones and a draw of the others. Unless noted, calls follow the shape of the dose curve; as a rule, active = well fitted curve in the direction sought with a large enough effect; inconclusive = small, poorly fitted or top-dose-only effect, or another doubt; inactive = no such curve, though single readings can be large; an effect the other way counts as inactive or inconclusive.

SMILES	DT40 TDP1 no CPT	IL1B secr inh	DT40 TDP1 CPT	BCR signal inh	MCF10A rerep	SW480 rereplic
COc1ccc(S(=O)(=O)NCCc2csc3nc(-c4cccc(C)c4)nn23)cc1F	21µM*	nt	?	2%	nt	nt
O=C(Nc1nc(-c2cccc3ccccc23)cs1)c1cnccn1	?	13	-20%	?	18µM*	?
CC(C)(CNC(=O)c1ccccc1NS(C)(=O)=O)N1CCCCC1	8%	-4	14%	-1%	14%	-2%
CC(=O)c1cccc(NC(=O)NN2CCN(C)CC2)c1	0%	-24	15%	4%	0%	5.8µM*
Cc1ccccc1OCc1nnc(SCc2cc(=O)c3ccccc3[nH]2)n1C	15µM*	nt	13µM*	nt	nt	nt
CCc1ccc(-c2nc(CN3CCC(C(=O)NCc4ccco4)CC3)c(C)o2)cc1	?	?	?	-5%	?	13%
CCCCNC(=S)N(C)/N=C/c1ccc(OCc2ccc(C(=O)OC)cc2)c(OC)c1	15µM*	-2	?	-23%	?	3%
O=C(N=C1SC2CS(=O)(=O)CC2N1c1ccccc1Cl)C1CCCO1 (configuration not stated)	8%	14	8%	-2%	-4%	?
Cc1ccccc1NC(=S)N1CCN(c2ccccc2Cl)CC1	12µM*	3	15µM*	-14%	2%	-1%[9.22 µM]
COc1ccc(S(=O)(=O)Nc2cccc(S(=O)(=O)N3CCCC3)c2)cc1OC	-7%	13	-7%	-3%	2%	1%
Cc1ccc(C)c(N2CCN(C3(c4ccccc4)C(=O)c4ccccc4C3=O)CC2)c1	-23%	nt	-10%	nt	nt	nt
CC1CCCN(c2c([N+](=O)[O-])c(=O)oc3ccccc23)C1 (configuration not stated)	?	-5	16µM*	-6%	4%	0%
COC(=O)c1scc(-c2ccc(C)cc2)c1S(=O)(=O)Nc1cc(C)c(Cl)cc1OC	23µM*	nt	4.6µM*	nt	nt	nt
CCC(=O)N1CCc2cc(S(=O)(=O)N3CCN(c4ccccc4F)CC3)ccc21	-9%	nt	0%	nt	nt	nt
COc1cc2cc(CN(CCCN3CCOCC3)C(=O)Nc3ccc(F)cc3)c(=O)[nH]c2cc1OC	?	-25	-29%	?	?	11%
O=C(C1CCN(S(=O)(=O)c2cccnc2)CC1)N1CCN(c2ccccc2Cl)CC1	21µM*	7	?	nt	-20%	-3%
O=C(Nc1ccc([N+](=O)[O-])cc1)Nc1cnccn1	16µM*	?	?	?	?	?
COc1ccc(CC(=O)Nc2ccc(-c3cn4ccccc4n3)cc2)cc1	?	19	13µM*	0%	25%	5%
CN(C)c1cc(-c2cccc(NS(C)(=O)=O)c2)ncn1	-6%	nt	-25%	nt	nt	nt
Cc1ccc(C(C(=O)NC2CCCCC2)N(C(=O)CCCC(=O)Nc2ccccn2)c2ccc3c(c2)OCCO3)cc1 (configuration not stated)	6%	?	-24%	7%	2%	-12%
Cc1ccc(NS(=O)(=O)c2ccc3c(c2)CCCN3C(=O)C2CCC2)cc1Cl	23µM*	nt	?	nt	nt	nt
C[C@@H](C(=O)CC(=O)OC(C)(C)C)[C@@H](O)c1ccccc1	7%	12	0%	-8%	-5%	-13%

Compound activity from PubChem.
